Experimental data from PubChem BioAssay (Tox21).
Inconclusive results are not listed. Entries that show only a call come without a potency. Active and inactive are the calls of the source. The call rests on the fitted dose curve; in most records, active means well fitted inhibition curve with a large enough effect in the repeat runs; inconclusive means weak or mixed curves; inactive means no such curve, though single readings can be large or run the other way.

assay: qHTS assay to identify small molecule antagonists of the estrogen related receptor (ERR) signaling pathway from Tox21 library (AID 1224848); conditions: ERR reporter cell line, luciferase antagonist mode, 18 h; series mostly up to 92.4 µM; further: nearly all actives have a fitted effect of over 50% in size
Excerpt: U.S. Tox21 Program National Center for Advancing Translational Sciences [NCATS] NIH Chemical Genomics Center [NCGC] U.S. Environmental Protection Agency [EPA] National Institutes of Environmental Health Sciences [NIEHS] National Toxicology Program [NTP] U.S. Food and Drug Administration [FDA] Tox21 Assay Overview: Estrogen related receptors (ERRs), the first orphan nuclear receptors discovered, play an important role in the control of cellular energy metabolism. ERRs are required for high-energy production in response to the environmental challenges. ERR-alpha was also identified as an adverse marker for breast cancer progression; ERR-alpha-positive tumors have a poor prognosis. To screen and to identify environmental compounds that perturb the ERR signaling pathways could provide valuable information for potential therapeutic or preventive measures in the treatment of metabolic disease. For identifying ERR antagonists, ERR cell line (provided by NTP) has been used to screen Tox21 10K library.
Tox21 Assay Protocol Summary: The ERR cells were dispensed at 2,000 cells/5 ul/well in 1536-well white plates using a Multidrop dispenser. After the assay plates were incubated at a 37 C/5% CO2 incubator for 6 hours, 23 nL of compounds dissolved in DMSO, positive and negative controls or DMSO only was transferred to the assay plate by a pin tool. The plates were incubated at 37 C for 18 hours. 4 ul/well of One-Glo reagent was added into the assay plates using a Flying Reagent Dispenser. After 30-minute incubation at room temperature, the luminescence intensity in the plates was measured using a ViewLux plate reader.
Potency means the concentration at half of the fitted maximal effect.

Row | Compound | Potency | activity, negative = inhibition
1 | C=CCS(=O)(=O)O | inactive | –
2 | CCOC(C)(C)C | inactive | –
3 | C[C@H](NC(CCc1ccccc1)C(=O)O)C(=O)N1CCC[C@H]1C(=O)O (stereo not given in full) | 5.96 µM (active) | –
4 | O=C(CCCN1CCN(c2ccccn2)CC1)c1ccc(F)cc1 | inactive | –
5 | C=C(C)C(=O)OCCCCCCCC(C)C | inactive | –
6 | N[C@H]1CN(c2c(F)cc3c(=O)c(C(=O)O)cn(C4C[C@H]4F)c3c2Cl)CC12CC2 (stereo not given in full) | inactive | –
7 | COCCCOCCCOC | inactive | –
8 | Cc1ccc(Cl)cc1Cl | inactive | –
9 | O=C(O)CNC(=O)c1ccc([N+](=O)[O-])cc1 | inactive | –
10 | CC(=O)OCC(=O)[C@@]1(O)CCC2C3CCC4=CC(=O)CC[C@]4(C)C3[C@@H](O)C[C@@]21C (stereo not given in full) | inactive | –
11 | CS(=O)(=O)O | inactive | –
12 | CC(=O)Nc1c(I)cc(I)c(C(=O)O)c1I | inactive | –
13 | OC1CCCCC1c1ccccc1 (stereo not given) | inactive | –
14 | CC(C)(O)C(=O)c1ccccc1 | inactive | –
15 | CC/C=C\CCOC(C)=O | inactive | –
16 | CCCCCCCCCCCCCCCCC | inactive | –
17 | O=C1CCCN1C1CCCCC1 | inactive | –
18 | OCCCC1CCCCC1 | inactive | –
19 | CC(C)OC(=O)c1ccccc1 | inactive | –
20 | O=C(O)CCCc1ccccc1 | inactive | –

Row | Compound | Potency | activity, negative = inhibition
21 | CCCCCSCCCCC | inactive | –
22 | CC(C)NC(=O)NC(C)C | inactive | –
23 | Cc1c(O)cccc1O | inactive | –
24 | CO/N=C(/C(=O)N[C@@H]1C(=O)N2C(C(=O)OCOC(=O)C(C)(C)C)=C(C)CS[C@H]12)c1csc(N)n1 | inactive | –
25 | CN(C)CCCNCCCN(C)C | inactive | –
26 | COc1c(N2C[C@@H]3CCCN[C@@H]3C2)c(F)cc2c(=O)c(C(=O)O)cn(C3CC3)c12 | inactive | –
27 | CC(C)c1cc2c(cc1S(=O)(=O)O)[C@@]1(C)CCC[C@@](C)(C(=O)O)[C@@H]1CC2 | inactive | –
28 | Cc1cc(O)cc2c1O[C@](C)(CCC[C@H](C)CCC[C@H](C)CCCC(C)C)CC2 | inactive | –
29 | FC1(F)C(F)(F)C(F)(F)C2(F)C(F)(F)C(F)(F)C(F)(F)C(F)(F)C2(F)C1(F)F (stereo not given) | inactive | –
30 | CN1CC(=O)NC1=N | inactive | –
31 | COc1cc(C(=O)N2CCCCCCC2)cc(OC)c1OC | inactive | –
32 | O=c1[nH]c(=O)n([C@H]2C[C@H](O)[C@@H](CO)O2)cc1I | inactive | –
33 | CCCCNC(=O)NCCCC | inactive | –
34 | Nc1c2c(nc3ccccc13)CCCC2O (stereo not given) | inactive | –
35 | C=C(C)CS(=O)(=O)O | inactive | –
36 | Cn1cc(S(C)=O)c(=O)c2ccc(F)cc21 (stereo not given) | inactive | –
37 | CC(C)CCCC(C)N (stereo not given) | inactive | –
38 | CCOC(=O)C(=O)OCC | inactive | –
39 | CCCCCCCCCCCCCC=O | – | -0.715% [at 8.39 µM] (inactive)
40 | CCCCC(CC)COC(=O)c1ccccc1O (stereo not given) | inactive | –
